# Assay outcomes as filed in PubChem.
# SW480 rereplic: DNA re-replication induction in SW480 cells; SW480 DNA re-replication, Hoechst DNA content imaging, 48 h; Potency, µM (doses to about 46.1 µM), for inactives: at the highest dose re-replication activation, actives largely listed as activators; actives 1.8% (n = 340,000); note: potency is the fitted concentration of half-maximal effect; % of control where 0% means no effect; nearly all actives have a fitted effect of over 55% in size
#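 Readout is total intensity of Hoechst-stained nuclei, excited at 405 nm and collected at 500-530 nm. Compound treatment lasted 48 hr at 37 C in 5% CO2 before staining.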
# BCR signal inh: chronic active BCR signaling inhibition | actives 0.05% (n = 340,000) | ABC-DLBCL IkBa-CBG/CBR reporter, luminescence ratio, 4 h | Potency, µM (top dose mostly 46.1 µM), for the others: top-dose activity change, negative = inhibition, hits mostly inhibitors; active = well fitted inhibition curve with a large enough effect in the signal ratio, with a control signal flat, not every such curve was filed as active; inconclusive = small, poorly fitted or top-dose-only effect, or effect the other way, or a change in a side signal; the % refers to the signal ratio;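 note: potency is the fitted concentration of half-maximal effect; plate controls were basal doxycycline-induced cells for no effect and cells given 10 µM MG132 for full effect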
#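 TMD8 ABC-DLBCL cells carrying doxycycline-inducible green luciferase fused to IkappaBalpha plus unfused red luciferase were exposed to compounds (up to 46 uM) for 4 hrs at 37C. Activity came from the overlap-corrected green/red luminescence ratio.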
# MCF10A rereplic: induces DNA re-replication in MCF 10a normal breast cells; MCF 10A DNA re-replication, Hoechst nuclear intensity, 48 h; Potency, µM (top dose mostly 46.1 µM), without a hit: at the highest dose activity, positive = re-replication, hits mostly activators; actives 2.9% (n = 350,000); note: potency is the fitted concentration of half-maximal effect; % of control where 0% means no effect; nearly all actives have a fitted effect of over 50% in size
# RORgamma inh: blocks mouse ROR gamma transcriptional activity. Potency, µM (series often up to 53.6 µM), for the others: at the highest dose activity change, negative = inhibition, actives largely listed as inhibitors. Drosophila S2 Gal4-RORgamma UAS-luciferase reporter, 20 h. P51450. actives 5.4% (n = 310,000). AID 2551; note: potency is the fitted concentration of half-maximal effect; % is set by controls: 0 for no effect and ±100 for the full control effect; nearly all actives have a fitted effect of over 60% in size
# Target sequence (P51450 whole entry, looked up, the tested form may be a part): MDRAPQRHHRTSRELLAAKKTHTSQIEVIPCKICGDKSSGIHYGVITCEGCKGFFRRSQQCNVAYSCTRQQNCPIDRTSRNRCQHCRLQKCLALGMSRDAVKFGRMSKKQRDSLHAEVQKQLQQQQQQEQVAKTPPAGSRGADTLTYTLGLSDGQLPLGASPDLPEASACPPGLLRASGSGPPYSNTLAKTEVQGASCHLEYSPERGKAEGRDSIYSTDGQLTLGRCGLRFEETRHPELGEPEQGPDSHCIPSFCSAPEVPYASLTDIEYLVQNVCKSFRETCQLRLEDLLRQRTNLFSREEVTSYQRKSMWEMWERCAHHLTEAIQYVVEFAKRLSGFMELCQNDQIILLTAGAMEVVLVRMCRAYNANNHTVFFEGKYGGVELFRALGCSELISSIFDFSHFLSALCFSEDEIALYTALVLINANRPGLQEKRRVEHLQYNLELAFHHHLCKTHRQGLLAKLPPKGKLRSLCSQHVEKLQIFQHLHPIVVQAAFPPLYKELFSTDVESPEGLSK
#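 Luminescence from a UAS-regulated Photinus luciferase reporter in stably transfected Drosophila Schneider cells is measured; decreased signal marks ROR gamma inhibition. Fusion expression is induced by 700 uM copper sulfate for 20 hr.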
# Giardia kill: kills Giardia lamblia; Giardia lamblia trophozoite viability; activity change, % at 7.66 µM, hits read low; actives 0.15% (n = 340,000); AID 540267; in the data active = activity change below about -80%; inconclusive = between about -30% and that limit;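 note: parasites exposed to compound for two days anaerobically before the ATP read; % is set by controls: 0 for no effect and ±100 for the full control effect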
#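 Giardia trophozoites, 100 cells per well, were exposed to compounds for 48 hrs at 37 deg C under anaerobic conditions; viability was then read as ATP content by bioluminescence after 15-30 min at room temperature.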
# Gal4-VP16 FLuc: inhibits Gal4-VP16 luciferase reporter, ROR gamma counter-screen. AID 2546. Potency, µM (top dose mostly 53.6 µM), for the others: top-dose activity, negative = inhibition, most hits filed as inhibitors. Drosophila S2 Gal4-VP16 UAS-luciferase, luminescence, 20 h. actives 3.5% (n = 310,000);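 note: Gal4-VP16 expression switched on by copper sulfate through the metallothionein promoter; potency is the fitted concentration of half-maximal effect; % is set by controls: 0 for no effect and ±100 for the full control effect; nearly all actives have a fitted effect of over 50% in size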
# * marks the source's active call; other numbers are inactive results; u = inconclusive; x = no result shown; [ ] = dose if it differs, or a comment. A selection: hits, their analogues and other compounds. The true share with any hit is near 8.3%. Unless noted, calls come from the whole dose curve; as a rule, active = well fitted curve in the direction sought with a large enough effect; inconclusive = small, poorly fitted or top-dose-only effect, or another doubt; inactive = no such curve, though single readings can be large; an effect the other way counts as inactive or inconclusive.
SMILES,SW480 rereplic,BCR signal inh,MCF10A rereplic,RORgamma inh,Giardia kill,Gal4-VP16 FLuc
NC(=O)c1ccccc1NC(=S)NC(=O)c1ccc(Br)o1,-7%,u,2%,-28%,-27,17%
COc1ccc(O)c(CN2CCN(CCCc3ccccc3)C(CCO)C2)c1 (centres undefined),-6%,-5%,0.23µM*,15%,-9,12%
CCOc1ccc(C(CC(=O)O)NC(=O)COc2ccccc2OC)cc1OC (centres undefined),-4%,-1%,3%,-1%,5,-4%
C[C@@H](c1ccccc1)N1C[C@H]2CCCN2c2cc(Br)ccc2S1(=O)=O,16µM*,8%,7.3µM*,x,-16,x
Cc1ccc(-c2csc3nc(SCC(N)=O)n(Cc4ccccc4)c(=O)c23)cc1,x,0%,u,11µM*,-3,u
Cc1cccc(N2CCN(C(=O)CCCCCn3c(=S)[nH]c4ccc(N5CCOCC5)cc4c3=O)CC2)c1C,-14%,-4%,u,7.1µM*,9,11µM*
OC(COCC(F)(F)C(F)(F)C(F)(F)C(F)F)Cn1c2ccccc2c2ccccc21 (centres undefined),u,u,u,u,-16,5µM*
CCCS(=O)(=O)Nc1ccc(N2CCCCC2)c(S(=O)(=O)Nc2ccccc2OC)c1,u,2%,u,x,-2,x
CN(Cc1ccc(F)cc1)C(=O)c1ccc(NS(=O)(=O)c2ccccc2)cc1,0%,1%,10%,x,-4,x
N#Cc1c(N)sc(=S)c2c1CCCC2,2%[9.22 µM],-1%,4%,-13%,5,9%
CCNC(=S)NNC(=O)c1cc(-c2cc(C)ccc2C)nc2ccccc12,-1%,14%,14%,0.35µM*,-1,-22%
O=C(NCc1ccccc1)c1cc(-c2cccc(O)c2)on1,6.5µM*,-12%,u,-3%,-20,0%
N/C(=N\OC(=O)c1ccc2c(c1)OCO2)c1ccc(Cl)cc1,u,-9%,16µM*,25%,-18,-23%
CCN(CC(=O)NCc1ccc(Cl)cc1)C(=O)c1ccc(S(=O)(=O)NCc2ccco2)cc1,-2%,u,-2%,17%,-3,10%
CN1C2CCC1/C(=C/c1cccn1C)C(=O)/C2=C\c1cccn1C,u,-16%,12%,5%,-6,-13%
Cc1ccc(OCc2nnc(SC(C)C(=O)O)n2Cc2ccccc2)cc1 (centres undefined),-3%,u,-35%,3%,5,-6%
N=C1S/C(=C\c2ccc(-c3cccc(Cl)c3)o2)C(=O)N1c1nccs1,u,u,u,0.14µM*,-3,-83%
O=C1CC(C(=O)Nc2ccccc2)S/C(=N\N=C\c2ccco2)N1 (centres undefined),-2%,u,10%,-20%,1,-15%
COc1ccc2[nH]cc(CCNc3ncnc4ccc(-c5ccoc5)cc34)c2c1,x,x,x,9%,x,3%
COC(C(=O)N/N=C(\C)CC(=O)Nc1ccc(Cl)cc1C)c1ccccc1 (centres undefined),-1%,-14%,3%,-5%,-8,-6%
CC(/C=C/c1ccccc1)=N\NC(=O)CCc1ccccc1,5%,-2%,-9%,-44%,7,-9%
CCn1c(SCC(N)=O)nc2c(c1=O)C1(CCCC1)Cc1ccccc1-2,-3%,x,u,-20%,-16,-9%
COc1ccccc1NC(=O)c1ccc(C(=O)Nc2ccccc2OC)nc1,-3%,2%,2%,-10%,5,-2%
